Values joined by “and” are separate entries in the source; they are usually repeats but may differ in a detail not shown here. Equal values may be shown once. About 79,000 compounds went through this panel and 15% of them were active in at least one assay; those are over-represented in the sample as a whole. No stated cut-off is given here; in the data, active means growth inhibition above about 70%; inactive means the rest.
Columns and labels:
[1] = NCI Yeast Anticancer Drug Screen. Data for the rad50 strain (AID 155);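 further: 0% = growth of vehicle-only cultures of the same strain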; conditions: S. cerevisiae rad50 strain growth inhibition; at 50.0 µM; active compounds read high
Procedure, shortened: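 DNA repair mutant yeast, compound exposure, growth read-out; inhibition is taken relative to vehicle.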

[2] = NCI Yeast Anticancer Drug Screen. Data for the mec2-1 strain (AID 157); conditions: S. cerevisiae mec2-1 strain, at 50.0 µM, active compounds read high
Procedure, shortened: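 Yeast mec2-1 mutant treated with compound. Readout: growth inhibition vs vehicle controls.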

[3] = NCI Yeast Anticancer Drug Screen. Data for the sgs1 mgt1 strain (AID 161);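 further: 0% = growth of cultures given vehicle only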; conditions: S. cerevisiae sgs1 mgt1 strain, at 50.0 µM, active compounds read high
Procedure, shortened: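 Mutant yeast exposed to compound; growth scored against vehicle-only wells.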

[4] = NCI Yeast Anticancer Drug Screen. Data for the cln2 rad14 strain (AID 165);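 further: 0% = growth equal to vehicle treated cultures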; conditions: S. cerevisiae cln2 rad14 strain, at 50.0 µM, active compounds read high
Procedure, shortened: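 cln2 rad14 yeast strain; compound exposure; growth inhibition read vs vehicle controls.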

[5] = NCI Yeast Anticancer Drug Screen. Data for the bub3 strain (AID 167); conditions: S. cerevisiae bub3 mutant strain, at 50.0 µM, active compounds read high
Procedure, shortened: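 In this screen, a yeast mutant lacking normal mitotic checkpoint function is challenged with compound. Relative growth versus vehicle gives the inhibition value.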

[6] = NCI Yeast Anticancer Drug Screen. Data for the mlh1 rad18 strain (AID 175); conditions: S. cerevisiae mlh1 rad18 strain growth inhibition; at 50.0 µM; active compounds read high
Procedure, shortened: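 Yeast w/ defined DNA-repair lesions; compound exposure; growth vs vehicle controls → % inhibition.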

Measured: growth inhibition

Nc1ncnc2c1nc(N1CCCCC1)n2C1OC(CO)C(O)C1O (stereo unspecified)
inactive: [1] 27.9% and -5.55% | [2] 12.2% and -0.15% | [3] 9.9% | [4] -38% and -43.2% | [5] 3.5% and -5.1% | [6] 2.6% and -7.85%

O=Nc1ccc(NO)cc1
inactive: [1] 29.9% and 34% | [2] 32.7% and 7.45% | [3] 33.5% and 20.3% | [4] -25.2% and 22.3% | [5] 3.2% and 47.5% | [6] 3.35% and 31.6%

COC1C(O)C(O)C(O)C(O)C1O (stereo unspecified)
inactive: [1] 0.95% and -11.2% | [2] -4.8% and -13.4% | [3] -0.35% and -18.1% | [4] 21.2% and 9.9% | [5] -3.1% and -31.4% | [6] -0.45% and -15.6%

O=C(O)CSc1nc2ccccc2s1
inactive: [1] -8.8% and -6.9% | [2] 1.7% and -9.8% | [3] -0.85% and -11.6% | [4] -28.8% and -12% | [5] 9.45% and -33.6% | [6] -12.7% and -48%

COc1nc2c(c(=O)n1C)NC(C(O)C(O)CO)C=N2 (stereo unspecified)
inactive: [1] -34.7% and -26.7% | [2] -20.6% and -33.5% | [3] -23.8% and -25.8% | [4] -5.05% and 8.25% | [5] -14.8% and -15.7% | [6] -23.4% and -17.4%

O=C1NC(=O)C(=Nc2c(O)[nH]c(=O)[nH]c2=O)C(=O)N1
inactive: [1] 2.65% and -11% | [2] -11.9% and -14.3% | [3] 2.3% and -10.6% | [4] -25.2% and -31.8% | [5] 1.1% and 16.6% | [6] 12.1% and -13.1%

O=C(NS(=O)(=O)c1ccccc1)OCc1ccccc1
inactive: [1] 4.65% and -18.1% | [2] -11.8% and -4.35% | [3] -14.8% and -15.3% | [4] -22.2% and -31.8% | [5] 16.7% and 24.8% | [6] -6.1% and 6.1%

CCOc1ccc(C(C)=O)cc1
inactive: [1] 10.7% and -0.6% | [2] 5.25% and 3.75% | [3] 5.85% and 3.85% | [4] 10.9% and 1.45% | [5] 5.5% and 3.65% | [6] -2.05% and -7.45%

CC(C(=O)O)C(=O)O.[NH-]C1CCCCC1[NH-].[Pt+2]
inactive: [1] 8.5% and 16.2% | [2] 6.7% and 5.2% | [3] -11.1% and -3.45% | [4] 11.2% and -0.05% | [5] 20.4% and 21.3% | [6] 32.3% and 34.4%

O=CNc1ccc(C(F)(F)F)cc1
inactive: [1] -16.9% and 16.4% | [2] -6.85% and -3.6% | [3] -3.3% and 6.35% | [4] -10.9% and 14.7% | [5] -8.8% and 25.4% | [6] 5.3% and 10.9%

CCCCNC(=S)S
inactive: [1] -1.1% and -33.5% | [2] -19.8% and -30.9% | [3] 0.65% and -20.4% | [4] -7.65% and -14.2% | [5] 11% and -23.7% | [6] -6.9% and -22.5%

C/C(=N\NS(C)(=O)=O)C(C)(C)C
inactive: [1] -5.05% and 16.1% | [2] -0.2% and 11.1% | [3] 2.35% and 21.3% | [4] -5.35% and 6.5% | [5] -35.5% and -20.8% | [6] -13% and 17.8%

O=C1C(c2ccccc2)=C(c2ccccc2)C(c2ccccc2)=C1c1ccccc1
inactive: [1] 36.6% and 12.2% | [2] -3.9% and 8.35% | [3] 15.8% and 25.2% | [4] -14% and -2.4% | [5] 0.25% and 12.2% | [6] 18.7% and 8.9%

O=C1/C(=C/c2ccc(F)cc2)CCC/C1=C\c1ccc(F)cc1
inactive: [1] 26.6% and -14.2% | [2] -25.7% and -10.3% | [3] 34.2% and 1.45% | [4] 27.7% and -21.4% | [5] 15.4% and -5.45% | [6] 18.9% and -6.1%

O=C(O)C(O)C(O)C(O)C(=O)CO (stereo unspecified)
inactive: [1] -2.25% and -13.1% | [2] -27.3% and -1.05% | [3] -4.9% and -10.4% | [4] -32.6% and -40.5% | [5] -16.9% and -42.5% | [6] -19.2% and 13.7%

O=C(O)C(Cc1ccccc1)Cc1ccccc1
inactive: [1] -11.6% and 20.8% | [2] 4.6% and 3.1% | [3] -14.4% and 9.8% | [4] -40.1% and 29.2% | [5] -22.9% and 43.5% | [6] 3.75% and 35.2%

CC(=O)OCC(=O)c1ccc(-c2ccccc2)cc1
inactive: [1] 6.55% and 7.65% | [2] -14.8% and 4.5% | [3] 14.1% | [4] 8.35% and -22.8% | [5] 39.9% and 28.6% | [6] 18.8% and 23.9%

CC(=O)OCC1OC(n2c(=S)n(-c3ccc(C)cc3)c(=O)c3ccccc32)C(OC(C)=O)C(OC(C)=O)C1OC(C)=O (stereo unspecified)
inactive: [1] 2.2% and 32% | [2] 6.1% and 18.4% | [3] -11.1% and 15.9% | [4] 21% and 21.2% | [5] -6.65% and 14.7% | [6] -9.4% and 4.9%

CCN(CC)C(=O)N1CCN(C)CC1
inactive: [1] 26.1% and -15.6% | [2] -26.9% and -4.6% | [3] 1.4% and -3.65% | [4] -41.1% and 5.8% | [5] -1.1% and 9.7% | [6] 15.2% and -8%

Cc1c(C)[n+](=O)c2ccccc2n1[O-]
inactive: [1] 15.9% and 7.2% | [2] -19.1% and -4% | [3] -7.6% and 3.5% | [4] -20.6% and -2.05% | [5] -18.1% and -3.6% | [6] 5.4% and 5.85%

C/C(=N\NC(N)=O)c1ccc(Cl)cc1
inactive: [1] 27.9% and 9.05% | [2] 10.8% and -3.65% | [3] 2% and -6.25% | [4] 9.6% and -8.65% | [5] -4.15% and 6% | [6] 7.3% and 10.7%
